Hit rate of the full screen: of about 360,000 compounds, about 2,900 (0.81%) were called active. This is one part of a sample in which actives are shown more often than they occur.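 Rule for the calls: active = inhibition above the mean inhibition across every tested compound plus 3 SD (cut at about 22% in these data); inactive = the rest.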

For the assay, the target named is Perilipin-5 (Homo sapiens) + 1-acylglycerol-3-phosphate O-acyltransferase ABHD5 (Homo sapiens) (UniProt Q00G26+Q8WTS1). Description: blockers of ABHD5 binding to perilipin-5 – cell lysate, split luciferase complementation, luminescence, primary screen (AID 602281).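 Note: 0% = DMSO only wells and the 100% control is not disclosed.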 The note with it: Split G. princeps luciferase complementation, 4 h, at 4 µM, hits give high values.
Perilipin-5 (Homo sapiens) + 1-acylglycerol-3-phosphate O-acyltransferase ABHD5 (Homo sapiens), sequence (Q00G26 whole entry, looked up): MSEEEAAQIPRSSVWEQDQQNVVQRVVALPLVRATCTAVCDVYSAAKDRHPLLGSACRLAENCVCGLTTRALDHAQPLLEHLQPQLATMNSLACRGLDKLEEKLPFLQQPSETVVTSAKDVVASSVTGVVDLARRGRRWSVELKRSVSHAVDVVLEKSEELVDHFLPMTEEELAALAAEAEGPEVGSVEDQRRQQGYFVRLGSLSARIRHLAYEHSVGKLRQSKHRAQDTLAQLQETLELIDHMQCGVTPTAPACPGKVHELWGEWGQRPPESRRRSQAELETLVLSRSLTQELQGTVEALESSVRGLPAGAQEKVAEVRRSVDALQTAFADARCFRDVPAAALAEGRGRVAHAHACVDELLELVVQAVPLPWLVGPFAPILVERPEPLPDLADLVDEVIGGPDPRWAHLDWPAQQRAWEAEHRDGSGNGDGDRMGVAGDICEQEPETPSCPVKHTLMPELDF
Perilipin-5 (Homo sapiens) + 1-acylglycerol-3-phosphate O-acyltransferase ABHD5 (Homo sapiens), sequence (Q8WTS1 whole entry, looked up): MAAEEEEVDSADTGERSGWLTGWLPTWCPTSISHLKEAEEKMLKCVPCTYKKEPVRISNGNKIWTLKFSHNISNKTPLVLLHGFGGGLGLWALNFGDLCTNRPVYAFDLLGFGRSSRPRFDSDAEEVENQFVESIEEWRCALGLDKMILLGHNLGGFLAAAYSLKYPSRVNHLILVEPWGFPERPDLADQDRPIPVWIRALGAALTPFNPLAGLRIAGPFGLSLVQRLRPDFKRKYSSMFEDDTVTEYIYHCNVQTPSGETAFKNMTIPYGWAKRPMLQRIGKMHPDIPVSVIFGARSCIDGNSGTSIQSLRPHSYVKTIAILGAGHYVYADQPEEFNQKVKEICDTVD
For `C=CCNCCCCOc1ccccc1`, the inhibition was -2.87% (inactive). As to `COc1ccc(C2NC(=S)NC3=C2CCc2ccccc23)cc1OC` (stereo not given), the inhibition was -20.7% (inactive). Regarding `CC1Cc2ccccc2N1CC(=O)Nc1ccc(S(N)(=O)=O)cc1` (stereo not given), the inhibition is 26.1% (active). With `CC1=NN(C(C)C)C(=O)C1`, the inhibition was -11.8% (inactive). In the case of `COC(=O)[C@@]1(Cc2ccc(F)cc2)[C@H]2c3cc(C(=O)N4CCCC4)n(Cc4ccc(OC(F)(F)F)cc4)c3C[C@H]2CN1C(=O)c1ccccc1` it was 22.3% (active). Turning to `COc1cc(CNCCN(C)C)ccc1OCc1c(F)cccc1Cl`, the inhibition is 11.6% (inactive). For the molecule `COC(=O)C1(C)NC(c2ccc(F)cc2)C2C(=O)N(c3ccccc3)C(=O)C21` (stereo not given), the inhibition is -0.78% (inactive). Consider `O=C(/C(=C/c1cccc(Cl)c1)c1nc2ccccc2[nH]1)c1ccccc1`, for which the inhibition was 23.3% (active).

For `COC(=O)C[C@H]1C[C@@H]2c3cc(N(C)C)ccc3O[C@@H]2[C@H](CO)O1`, the inhibition was 0.67% (inactive). Take `CCCn1c(N)c(N(CCOC)C(=O)C2CCCC2)c(=O)[nH]c1=O`: the inhibition is -0.19% (inactive).

Turning to `C=CCNC(=S)/N=c1/ccccn1Cc1ccccc1`, the inhibition is -6.7% (inactive). With `COc1ccc(N/C=C(\C2OC(=O)c3ccccc32)[N+](=O)[O-])cc1` (stereo not given), the inhibition is 42.9% (active). With `COc1ccc2c(c1OC)C(=O)OC2Nc1nc(-c2ccccc2)cs1` (stereo not given), the inhibition was 38.8% (active). The figure for `COc1cc(C(O)c2nc(-c3cccc(C(=O)O)c3)cs2)ccc1F` (stereo not given) is 7.06% (inactive); for `CC(=O)Oc1ccc(N(C(C)=O)S(=O)(=O)c2ccc3ccccc3c2)cc1Br` it is 6.52% (inactive); for `O=S(=O)(Nc1nccs1)c1ccc2c(c1)OCCO2` it is -5.22% (inactive). In the case of `O=C(Cc1ccccc1Cl)N1CCOCC1`, the inhibition was 1.3% (inactive).

Consider `CN(CC(=O)NCCc1ccccc1)S(=O)(=O)c1cnc[nH]1`, for which the inhibition is 1.21% (inactive). For `O=C(NC1CCCCC1)C(c1cc2ccccc2o1)n1c(=O)c(-c2ccco2)nc2ccccc21` (stereo not given), the inhibition was 78.2% (active). As to `OCc1ccc(-c2ccccc2)c(-c2ccccc2)c1`, the inhibition was -5.6% (inactive).

As to `CC(C)(C)C1C/C(=C/c2ccco2)C(=O)/C(=C/c2ccco2)C1` (stereo not given), the inhibition is 52.8% (active). Take `CC(=O)c1ccc(N=C2SCCCN2C(=O)C2CCCCC2)cc1`: the inhibition was -0.57% (inactive). As to `O=C(Nc1ccccc1Cl)NC1(C(=O)N2CCOCC2)CCCCC1`, the inhibition was -0.52% (inactive).

With `Cc1cccc(C(=O)Nc2ccc(C(=O)/C=C/c3cccs3)cc2)c1`, the inhibition is 12.6% (inactive). As to `CN1CCC(=O)N([C@H](CO)Cc2ccccc2)CC1`, the inhibition was -5.42% (inactive). As for `CCCCN(C(C)=O)c1ccc2c(c1)C1CC2CCN1Cc1ccccc1` (stereo not given), the inhibition was -6.18% (inactive). In the case of `CCN1/C(=C\c2ccc3ccccc3[n+]2CC)Sc2cc(C)ccc21` it was 28.2% (active); in that of `CCc1ccc(-c2cc(C)no2)cc1S(=O)(=O)NCCc1ccc(S(N)(=O)=O)cc1`, -2.59% (inactive). For `CC1CCCN(CCCNC(=O)CN2C(=O)COc3ccc(S(=O)(=O)N4CCOCC4)cc32)C1` (stereo not given), the inhibition is -1.77% (inactive).

As to `COCCNc1nnc(SCC(=O)NNC(=O)c2ccco2)s1`, the inhibition is 0.13% (inactive).

Consider `Cc1cc(C)nc(NS(=O)(=O)c2ccc(N3C(=O)C4CCCCC4C3=O)cc2)n1` (stereo not given), for which the inhibition is -6.56% (inactive). For the molecule `COc1ccc(C(C[N+](=O)[O-])n2nc(C)cc2C)cc1` (stereo not given), the inhibition was 54.3% (active). On to `COc1ccc(-c2nnc3n2CCCCC3)cc1`, for which the inhibition is 2.02% (inactive). The figure for `FC(F)(F)c1cc(-c2ccco2)nc(NCc2ccc(Cl)cc2)n1` is -5.83% (inactive); for `COC(=O)COc1ccc2c(c1C)O/C(=C\c1ccco1)C2=O` it is 14.5% (inactive). Consider `O=C(CCC(=O)OCC(F)(F)C(F)F)NCc1ccccc1`, for which the inhibition is -6.31% (inactive).

As to `Cc1ccc(CC(=O)N(C)CC(=O)N(CC(C)C)c2c(N)n(CC(C)C)c(=O)[nH]c2=O)cc1C`, the inhibition is -2.36% (inactive). With `NC(=O)C1CCN(C(=O)c2ccc(-c3ccccc3)cc2)CC1`, the inhibition was 5.48% (inactive). `CC(=O)Nc1ccc(NC(=O)c2ccc3c(c2)C(=O)N(c2ccccc2C)C3=O)cc1`: the inhibition was 6.37% (inactive). In the case of `COC(C[C@H](O)CC(=O)[C@@H](C)OCc1ccccc1)OC` it was 2.47% (inactive); in that of `CC1(Oc2cccc(F)c2)CCN(Cc2ccccc2OC(F)F)C1` (stereo not given), -9.44% (inactive); in that of `Cc1cccc(CS(=O)(=O)c2ncc(Cl)c(C(=O)Nc3ccc(F)cc3)n2)c1`, 53.6% (active).

For the molecule `COc1ccccc1NC(=O)CC(NCCN(C)C)C(=O)O` (stereo not given), the inhibition was 0.5% (inactive). In the case of `Cc1ccc(NC(=O)c2cc(-c3ccc(C)o3)nc3ccccc23)nc1` it was 29% (active). `N#Cc1ccc(C(C(=O)NCc2ccccc2)n2c(=O)c(-c3ccco3)nc3ccccc32)cc1` (stereo not given): the inhibition is 76.5% (active). Consider `O=C(Nc1cccc(Cl)c1Cl)c1ccccc1NC(=O)C1CC=CCC1C(=O)O` (stereo not given), for which the inhibition is -5.77% (inactive). For `COc1ccc(CN2C(=O)C(CC(=O)NCCN3CCOCC3)CC(C(=O)N(C(C)C)C(C)C)=C2C)cc1` (stereo not given), the inhibition was -11% (inactive). `O=C(NC1CCN(S(=O)(=O)c2ccc(F)cc2)CC1)c1ccccc1`: the inhibition is 4.55% (inactive). As to `CCCn1c(SCC(=O)Nc2c(C)cccc2C)nnc1C(C)C`, the inhibition was 5.88% (inactive). `CC(C)c1nnc(NC(=O)C2CC(=O)N(CCc3ccc(F)cc3)C2)s1` (stereo not given): the inhibition was -0.4% (inactive).

As to `CN(C)NC(=O)c1csnc1-c1c(Cl)cccc1Cl`, the inhibition is -5.5% (inactive). The figure for `CCOc1cc(C(=O)O)ccc1OCCOc1ccccc1` is -0.9% (inactive); for `O=C1Cc2cc(S(=O)(=O)Nc3cccc(F)c3)ccc2N1` it is -4.67% (inactive). For `Oc1c(C(c2ccco2)N2CCC3(CC2)OCCO3)sc2ncnn12` (stereo not given), the inhibition was 12.2% (inactive).

`COc1ccc(OC)c(/C(C)=N\NC(=O)c2cc3cc(Cl)ccc3n2C)c1`: the inhibition is 5.51% (inactive). As to `O=[N+]([O-])c1c(NCCO)cc(Sc2nc3ccccc3s2)c2nonc12`, the inhibition was 42.8% (active). On to `COc1ccc(C(C(=O)NC(C)(C)C)N(C(=O)Cn2nnc3ccccc32)c2ccc(C(C)=O)cc2)cc1O` (stereo not given), for which the inhibition is -5.36% (inactive).

Take `COC(=O)[C@@]12C[C@@H](CC(=O)N3CCC(c4ccccc4)CC3)C(=O)N(Cc3ccccc3)C1=CCC(C)(C)C2`: the inhibition is 4.36% (inactive). With `COc1ccc(C(C(=O)Nc2c(C)cccc2C)N2CCN(c3ccc(C)cc3)CC2)cc1` (stereo not given), the inhibition was -0.48% (inactive).

Take `O=C(O)c1cnn2c(C(F)(F)F)cc(-c3ccccc3)nc12`: the inhibition was 6.31% (inactive). Regarding `NC(=O)c1nsc(C(=O)N(CC(=O)NCc2ccc(F)cc2)Cc2ccco2)c1N`, the inhibition is 36% (active). For the molecule `NC(=O)c1ncn([C@@H]2O[C@H](CNCc3cnc(N4CCOCC4)s3)[C@@H](O)[C@H]2O)n1`, the inhibition is -2.34% (inactive). Take `Cc1nc2ccccn2c1C(=O)NN=C1CCN(C)CC1`: the inhibition was -0.19% (inactive).

Regarding `Cc1nc2sc(C(c3ccco3)N3CCOCC3)c(O)n2n1` (stereo not given), the inhibition is 26.3% (active). As for `COC(=O)c1ccc2nc(-c3ccc(C)cc3)c(Cc3ccc(OC)cc3C)n2c1`, the inhibition is 0.21% (inactive). Regarding `O=C(/C=C/c1ccc(OCc2c(F)cccc2Cl)cc1)N1CCOCC1`, the inhibition was -6.95% (inactive).

Regarding `O=C(Nc1ccccc1C(F)(F)F)N1CCCC1c1cccnc1` (stereo not given), the inhibition was 11.2% (inactive). For `CCc1nnc(NC(=O)C2CC(=O)N(c3ccc4c(c3)OCCO4)C2)s1` (stereo not given), the inhibition was -9.44% (inactive). Turning to `Cc1ccc(CS(=O)(=O)CCC(=O)NC2CC2)cc1`, the inhibition was 0.91% (inactive). Regarding `COc1ccc(S(=O)(=O)Nc2ccc3oc(C)c(C(C)=O)c3c2)cc1`, the inhibition was 4.01% (inactive). With `CC(C)Cc1nn2c(=O)cc(O)nc2s1`, the inhibition is 4.21% (inactive). Consider `O=C(CCCN1C(=O)C(c2ccccc2)Oc2cccnc21)Nc1ccccc1Br` (stereo not given), for which the inhibition was 6.82% (inactive). In the case of `O=C(Cn1cnc2c(nnn2-c2ccccc2)c1=O)N1CCC(Cc2ccccc2)CC1`, the inhibition was 7.96% (inactive).

As to `O=C1/C(=C\c2ccc(O)cc2)CCC1CNc1ccc(Cl)cc1` (stereo not given), the inhibition is 23.7% (active). In the case of `O=C(c1ccc(Cl)c(S(=O)(=O)N2CCCCCC2)c1)N1CCN(c2ccc(O)cc2)CC1`, the inhibition is 1.37% (inactive).

Turning to `Oc1ccc2ccccc2c1N=Nc1nccs1`, the inhibition is 22.1% (active). For the molecule `O=C(O)c1ccc2c(c1)C(=O)N(c1ccc(/C=C/C(=O)c3ccccc3)cc1)C2=O`, the inhibition was 50.4% (active). Consider `NC(=O)C1CCN(C(=O)CC2C(=O)NCCN2Cc2cccc(Oc3ccccc3)c2)CC1` (stereo not given), for which the inhibition was 4.81% (inactive). For the molecule `O=C(COc1nsnc1N1CCOCC1)Nc1ccccc1Cl`, the inhibition is 0.63% (inactive). In the case of `O=C(Nc1nccs1)C1CCN(S(=O)(=O)c2ccc(Cl)c(C(F)(F)F)c2)CC1` it was -4.59% (inactive); in that of `CCOC(=O)/C(=C\c1ccc([N+](=O)[O-])cc1)C(=O)c1cc(C(C)=O)c(Nc2ccccc2)s1`, -2.52% (inactive); in that of `COc1ccc(C(=O)/C=C/c2ccc(-c3ccccc3)cc2)cc1CSCC(=O)O`, 14.9% (inactive). Regarding `Cc1ccc(C(c2sc3nc(C)nn3c2O)N2CCN(c3ccc(F)cc3)CC2)cc1` (stereo not given), the inhibition is -0.55% (inactive). As for `O=C(/C=C(O)/C=C/c1ccc(O)cc1)/C=C/c1ccc(O)cc1`, the inhibition is 35.1% (active). In the case of `N#CCOc1ccc(C2=NO[C@@H]3[C@@H]4C[C@@H]([C@H]5C(=O)N(c6ccc7c(c6)OCO7)C(=O)[C@@H]45)[C@H]23)cc1` it was -3.78% (inactive); in that of `COc1cccc(N2CC(NS(=O)(=O)c3cccs3)CC2=O)c1` (stereo not given), 0.8% (inactive); in that of `COc1ccccc1CNC(=O)c1ccc(N(C)S(=O)(=O)c2ccc(C)cc2)cc1`, 4.36% (inactive).

For the molecule `O=S(=O)(/C=C/c1ccccc1)N1CCNCC1`, the inhibition is -10.8% (inactive).

As for `CC(/C=C/c1ccccc1)=N\NC(=O)C1CC1(C)c1ccccc1` (stereo not given), the inhibition was -4.04% (inactive). Consider `O=C(CCSc1ccccc1)NCCSc1ccccn1`, for which the inhibition was 4.14% (inactive).

The values above are taken from PubChem BioAssay AID602281 (The Scripps Research Institute Molecular Screening Center, 2012).
